The results in this text go back to PubChem BioAssay AID1159537 (DiRusso Lab, Biochemistry Department, University of Nebraska, 2015).

In all, about 44,000 compounds went through this assay and about 370 (0.84%) were called active. No rule for the calls is given here. What follows is part of a selection rich in actives, with near analogues and random picks from the rest.

The nature of this experiment: inducers of TAG accumulation in Chlamydomonas, primary screen, qHTS, Chlamydomonas reinhardtii (AID 1159537).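 Also: hits raise Nile Red signal meaning more stored TAG.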 The following applies: Nile Red fluorescence, 72 h, screened at 10 µM (by protocol). In general terms: qHTS replaces the single test concentration by a dilution series.
Take `O=C(Nc1ccc(C(=O)N2CCOCC2)cc1)C1COc2ccccc2O1` (stereo unspecified): the compound was classed as inactive.

As for `O=C1CC(N2CCN(c3ccccc3O)CC2)C(=O)N1c1ccc(Br)cc1` (stereo unspecified), the call was inactive.

`CCCCOc1ccc(N2C(=O)CC(N3CCN(c4ccccn4)CC3)C2=O)cc1` (stereo unspecified): the call was inactive.

As for `CC(=O)c1ccc(NC(=O)c2ccc(CN(c3ccccc3)S(C)(=O)=O)cc2)cc1`, the result was inactive.

As to `O=[N+]([O-])c1ccccc1OCCCCN1CCCCC1`, the result was inactive.

On to `CNC(=O)C(=O)NCCc1ccccc1`, for which the compound was called inactive.

As to `NC(=O)c1ccc(NC(=O)C(Sc2ccccc2)c2ccccc2)cc1` (stereo unspecified), the result was inactive.

On to `NC(=O)c1sc2cc([N+](=O)[O-])ccc2c1Cl`, for which the compound was classed as inactive.

`COc1ccc(N(CC(=O)Nc2ccc(C)cc2)S(C)(=O)=O)c(OC)c1`: the compound was classed as inactive.

On to `Clc1ccc(OCCOCCN2CCCC2)c(Br)c1`, for which the result was active.

In the case of `CC(C)COc1ccc(C(=O)Nc2ccc([N+](=O)[O-])cc2Cl)cc1`, the compound was called inactive.

For the compound `CN(C)CCNC(=O)c1ccc(Cl)cc1`, the compound was classed as inactive.

With `CCOc1ccccc1NC(=O)COc1ccc(Br)c(C)c1`, the compound was called inactive.

Turning to `CCOc1ccc2nc(SCC(=O)NC(C)=O)sc2c1`, the compound was classed as inactive.

On to `Cn1c(SCC(=O)Nc2ccccc2)nc2ccccc21`, for which the result was inactive.

Regarding `O=C(Nc1ccc([N+](=O)[O-])cc1Br)c1ccncc1`, the compound was called inactive.

For `O=C(/C=C/c1ccc(-c2ccccc2Cl)o1)c1ccco1`, the outcome was inactive.

Consider `CC(=O)c1nc2cc([N+](=O)[O-])ccc2n1Cc1ccccc1`, for which the result was active.

Take `CC(C)c1ccc(OCC(=O)N2CCCC2)cc1`: the outcome was inactive.

`O=C(COc1ccc(Br)cc1)Nc1ccc(N2CCOCC2)cc1`: the compound was called inactive.

For the compound `CCC1CCC(N2CCN(CC)CC2)CC1` (stereo unspecified), the result was active.

For `CC1=C(C(=O)Nc2ccc(C)cn2)C(c2cccc(Cl)c2Cl)C2=C(CCCC2=O)N1` (stereo unspecified), the compound was classed as inactive.

`CCc1cccc(C)c1NC(=O)c1cc(OC)cc(OC)c1`: the compound was classed as inactive.

For the compound `O=C(Nc1ccccc1)N1CCN(Cc2ccccc2)CC1`, the call was inactive.

For the compound `CCC(=O)Nc1ccccc1C(=O)N1CCN(Cc2ccccc2)CC1`, the outcome was inactive.

`O=C1CC(NCCc2ccccc2)C(=O)N1c1ccc(F)cc1` (stereo unspecified): the compound was called inactive.

Regarding `Cc1ccc(C(=O)Nc2cccc(O)c2)cc1S(=O)(=O)N1CCC(C)CC1`, the compound was classed as inactive.

Take `Cc1ccc(NS(=O)(=O)c2ccc(C(C)(C)C)cc2)cn1`: the call was inactive.

In the case of `O=C(CCCc1ccccc1)Nc1cccc(Cl)c1`, the compound was called inactive.

`O=C1CC(N2CCN(c3ccc([N+](=O)[O-])cc3)CC2)C(=O)N1c1cccc(Cl)c1` (stereo unspecified): the compound was called inactive.

`COc1cccc(OCCOc2ccc(C)cc2OC)c1`: the result was inactive.

As to `c1ccc(CCc2nc(-c3ccncc3)no2)cc1`, the compound was called active.

On to `Nc1cc(-c2ccccc2)nn1-c1ccccc1`, for which the compound was classed as inactive.

As for `CCc1ccc(OCCN2CCCC(C)C2)cc1` (stereo unspecified), the outcome was inactive.

On to `O=[N+]([O-])c1ccc(S(=O)(=O)Nc2cc(Cl)ccc2O)cc1`, for which the compound was called inactive.

Regarding `OCCN(Cc1ccccc1)Cc1ccc(-c2ccccc2)cc1`, the compound was classed as inactive.

For `COc1ccc(/C=C(/NC(=O)c2ccco2)C(=O)Nc2ccc([N+](=O)[O-])cc2)cc1`, the compound was classed as inactive.

Turning to `O=C(c1ccc([N+](=O)[O-])cc1)N1CCN(C2CCCC2)CC1`, the compound was called inactive.

For the compound `O=C(Nc1ccccc1C(=O)NCCN1CCOCC1)c1cccc(I)c1`, the compound was called inactive.

Take `COC(=O)NC(c1ccc(Br)cc1)C(Cl)(Cl)Cl` (stereo unspecified): the result was inactive.

Take `O=C(Cc1ccc(Cl)cc1)N1CCN(c2ccc(Cl)cc2[N+](=O)[O-])CC1`: the call was inactive.

Take `Cc1nc(-c2c[nH]c3ccccc23)cs1`: the outcome was inactive.

As for `Cc1ccc(C(C)C)cc1OCCN1CCCC1`, the call was inactive.

Turning to `O=C(Nc1ccc(OCC(=O)N2CCOCC2)cc1)c1cc(F)c(F)cc1Cl`, the result was inactive.

As to `O=C(COc1cccc([N+](=O)[O-])c1)Nc1ccc(-c2nnc(-c3ccco3)o2)cc1`, the outcome was inactive.

For `COc1ccccc1CNC1CCC(C)C1` (stereo unspecified), the outcome was inactive.

Consider `O=C(O)c1sc2ccccc2c1Cl`, for which the compound was classed as inactive.

In the case of `Cc1ccc(OCCOCCN2CCN(C)CC2)c(Br)c1`, the call was inactive.

As to `CS(=O)(=O)N(Cc1ccc(C(=O)Nc2cccnc2)cc1)c1ccccc1`, the result was inactive.

In the case of `Cc1ccc(CN2CCOCC2)c(C)c1`, the compound was classed as inactive.

On to `CC(=O)Nc1ccc(NC(=O)c2ccc(F)cc2)cc1`, for which the outcome was inactive.

Consider `CCOc1ccc(NC(=O)Nc2nnc(Cc3ccc(OC)cc3)s2)cc1`, for which the compound was classed as inactive.

Regarding `COc1cccc(NC(=O)CN2CCN(c3nc4ccc([N+](=O)[O-])cc4s3)CC2)c1`, the compound was called inactive.

For `Cc1cccc(NC(=O)C(=O)NC(C)c2ccccc2)c1` (stereo unspecified), the call was inactive.

Take `O=C(Nc1cccc(Cl)c1Cl)c1ccc(CN2CCOCC2)cc1`: the result was inactive.

Take `CCOc1ccc(C(=O)NCCc2ccc(F)cc2)cc1`: the compound was classed as inactive.

With `CC1(C)Cc2ccccc2/C(=C(\C#N)C(=O)Nc2cccc([N+](=O)[O-])c2)N1`, the compound was called inactive.

For the compound `Clc1ccc(CN2CCOCC2)c(Cl)c1`, the call was inactive.

For `Cc1ccc(SCC(=O)Nc2ccc3c(c2)OCCO3)cc1`, the call was inactive.

Turning to `COc1ccc(N=C2NC(=O)CC(C(=O)Nc3ccc(Cl)cc3)S2)cc1` (stereo unspecified), the compound was called inactive.

As for `O=C(NCc1ccncc1)C(=O)NCc1ccco1`, the result was inactive.

For `Clc1ccc(-n2nnnc2SCc2nn[nH]n2)cc1`, the result was inactive.

Turning to `CC(=O)NS(=O)(=O)c1ccc(NC(=O)C2C3C=CC(C3)C2C(=O)O)cc1` (stereo unspecified), the compound was classed as inactive.

Regarding `O=C1CCC(=O)N1c1ccc(S(=O)(=O)c2ccc(N3C(=O)CCC3=O)cc2)cc1`, the compound was called inactive.

With `COc1ccc(C2C(=C(O)c3ccc(C)cc3)C(=O)C(=O)N2c2ccccn2)cc1` (stereo unspecified), the compound was called inactive.

For the compound `COc1ccc(C(=O)N2CCC(C(=O)Nc3ccc(OCc4ccccc4)cc3)CC2)cc1`, the call was inactive.

As to `CCOC(=O)N1CCN(C2CCN(CC)CC2)CC1`, the result was inactive.

As to `COc1ccc(CC(=O)NC(c2ccccc2)c2ccccc2)cc1OC`, the compound was classed as inactive.

As to `O=C(NCC1CCNCC1)C(=O)NC1CCCCC1`, the result was inactive.

On to `CC(=O)c1ccc(NC(=O)COc2ccc(Br)c(C)c2)cc1`, for which the compound was called inactive.

On to `CC(=O)NC1=C(N2CCN(Cc3ccccc3)CC2)C(=O)c2ccccc2C1=O`, for which the compound was classed as active.

As to `Cc1cc(=O)[nH]c(SCc2ccc(Cl)cc2)n1`, the compound was classed as inactive.

With `NC(N)=NS(=O)(=O)c1ccc(NC(=O)c2ccc([N+](=O)[O-])cc2)cc1`, the compound was called inactive.

Regarding `Cc1cc(N/C=C/C(=O)c2cccs2)no1`, the result was inactive.

In the case of `COc1ccccc1OCCNc1cc(N2CCOCC2)ccc1[N+](=O)[O-]`, the outcome was inactive.

In the case of `COc1ccc(-c2cc(C(=O)Nc3cccnc3)c3ccccc3n2)cc1`, the compound was classed as inactive.
